Data as given in PubChem BioAssay (NCI).
The panel holds about 83,000 compounds, 20% with a hit somewhere; the sample as a whole holds those more often.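 Results are percent growth after 48 hours of single-concentration exposure. 100 means growth as in untreated cells, lower positive values show inhibition; negative values down to -100 show cell death.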 The source made the active and inactive calls. Rule for the calls: active = growth percent below 10; inactive = the rest.

Key:
Experiment in all cases: NCI-60 one-dose screen, 48 h (100 = growth as untreated, 0 = no growth, -100 = all killed)
Conditions in all cases: 10 µM
SK-MEL-2 melanoma = tested on: SK-MEL-2 melanoma
SN12C renal = tested on: SN12C renal
UO-31 renal = tested on: UO-31 renal
TK-10 renal = tested on: TK-10 renal
ACHN renal = tested on: ACHN renal
CAKI-1 renal = tested on: CAKI-1 renal
A498 renal = tested on: A498 renal
CCRF-CEM leukemia = tested on: CCRF-CEM leukemia
MOLT-4 leukemia = tested on: MOLT-4 leukemia
SR leukemia = tested on: SR leukemia
RPMI-8226 leukemia = tested on: RPMI-8226 leukemia
OVCAR-8 ovarian = tested on: OVCAR-8 ovarian
OVCAR-5 ovarian = tested on: OVCAR-5 ovarian
OVCAR-4 ovarian = tested on: OVCAR-4 ovarian
SK-OV-3 ovarian = tested on: SK-OV-3 ovarian
IGROV1 ovarian = tested on: IGROV1 ovarian
OVCAR-3 ovarian = tested on: OVCAR-3 ovarian
HS 578T breast = tested on: HS 578T breast
NCI/ADR-RES ovarian = tested on: NCI/ADR-RES ovarian

Measured: growth

COC(=O)c1c(C)nc(Nc2nc3ccccc3s2)nc1-c1ccc(Cl)cc1Cl
inactive: SK-MEL-2 melanoma 120% | SN12C renal 99.8% | UO-31 renal 81.2% | TK-10 renal 120% | ACHN renal 96.7% | CAKI-1 renal 99.6% | A498 renal 100% | CCRF-CEM leukemia 95% | MOLT-4 leukemia 84.7% | SR leukemia 99.4% | RPMI-8226 leukemia 96.2% | OVCAR-8 ovarian 103% | OVCAR-5 ovarian 113% | OVCAR-4 ovarian 91.6% | SK-OV-3 ovarian 102% | IGROV1 ovarian 124% | OVCAR-3 ovarian 92.2% | HS 578T breast 108% | NCI/ADR-RES ovarian 104%

CCCCc1ccc(NC(=O)N(CCCl)N=O)cc1
inactive: SK-MEL-2 melanoma 94.8% | SN12C renal 96.1% | UO-31 renal 81.3% | TK-10 renal 105% | ACHN renal 106% | CAKI-1 renal 99.3% | A498 renal 103% | CCRF-CEM leukemia 88.2% | MOLT-4 leukemia 98.7% | SR leukemia 30.9% | RPMI-8226 leukemia 98.6% | OVCAR-8 ovarian 96.7% | OVCAR-5 ovarian 104% | OVCAR-4 ovarian 108% | SK-OV-3 ovarian 95.3% | IGROV1 ovarian 97.2% | OVCAR-3 ovarian 105% | HS 578T breast 111% | NCI/ADR-RES ovarian 115%

O=C(O)CN1C(=O)C=CC1=O
inactive: SK-MEL-2 melanoma 98.2% | SN12C renal 106% | UO-31 renal 91.6% | TK-10 renal 96.7% | ACHN renal 104% | CAKI-1 renal 102% | A498 renal 91.6% | CCRF-CEM leukemia 107% | MOLT-4 leukemia 85.2% | SR leukemia 109% | RPMI-8226 leukemia 106% | OVCAR-8 ovarian 108% | OVCAR-5 ovarian 101% | OVCAR-4 ovarian 115% | SK-OV-3 ovarian 105% | IGROV1 ovarian 100% | OVCAR-3 ovarian 104% | HS 578T breast 107% | NCI/ADR-RES ovarian 111%

N/C(=N\O)c1cn(C2OC(CO)C(O)C2O)c2ncnc(N)c12 (stereo not given)
inactive: ACHN renal 11.6% | OVCAR-5 ovarian 24.3%
active: SK-MEL-2 melanoma -41.5% | SN12C renal 3.58% | UO-31 renal 10% | TK-10 renal -0.402% | CAKI-1 renal 3.33% | A498 renal -56.3% | CCRF-CEM leukemia -10.4% | MOLT-4 leukemia -27.7% | SR leukemia -4.39% | RPMI-8226 leukemia -43.6% | OVCAR-8 ovarian -14.4% | OVCAR-4 ovarian -21.6% | SK-OV-3 ovarian -30.2% | IGROV1 ovarian -13.7% | OVCAR-3 ovarian -18.3% | HS 578T breast -5.15% | NCI/ADR-RES ovarian 4.77%

COCCNCC(O)Cn1c2ccc(Cl)cc2c2cc(Cl)ccc21 (stereo not given)
active: SK-MEL-2 melanoma -79.4% | SN12C renal -91.9% | UO-31 renal -20% | CAKI-1 renal 8.86% | CCRF-CEM leukemia -23.2% | MOLT-4 leukemia 4.5% | SR leukemia -19.9% | RPMI-8226 leukemia -36.9% | OVCAR-8 ovarian -69.9% | OVCAR-5 ovarian -79.1% | OVCAR-4 ovarian -97.3% | IGROV1 ovarian -38% | OVCAR-3 ovarian -46.3% | HS 578T breast -12.3% | NCI/ADR-RES ovarian -6.15%
inactive: TK-10 renal 58.6% | ACHN renal 10.5% | A498 renal 62.6% | SK-OV-3 ovarian 52.7%

CN1CCN(c2nc(-c3cccnc3)nc3sc4c(c23)CCCCCC4)CC1
inactive: SK-MEL-2 melanoma 114% | SN12C renal 90.8% | UO-31 renal 75% | TK-10 renal 108% | ACHN renal 89.6% | CAKI-1 renal 86.7% | A498 renal 99.3% | CCRF-CEM leukemia 92.4% | MOLT-4 leukemia 39.6% | SR leukemia 34.2% | RPMI-8226 leukemia 80.6% | OVCAR-8 ovarian 95.1% | OVCAR-5 ovarian 104% | OVCAR-4 ovarian 80.8% | SK-OV-3 ovarian 97.2% | IGROV1 ovarian 102% | OVCAR-3 ovarian 95.8% | HS 578T breast 85.3% | NCI/ADR-RES ovarian 89.3%

COc1ccc(Nc2ccnc(N3CCN(c4ccnc5cc(Cl)ccc45)CC3)n2)cc1
inactive: SN12C renal 14.1% | ACHN renal 11.2% | OVCAR-4 ovarian 10.7% | SK-OV-3 ovarian 12.7% | OVCAR-3 ovarian 15.8% | HS 578T breast 10.4%
active: SK-MEL-2 melanoma -19.3% | UO-31 renal -1.7% | TK-10 renal 4.85% | CAKI-1 renal 6.78% | A498 renal -6.15% | CCRF-CEM leukemia 2.09% | MOLT-4 leukemia -48.9% | SR leukemia 1.29% | RPMI-8226 leukemia -23.1% | OVCAR-8 ovarian 0.239% | OVCAR-5 ovarian 9.98% | IGROV1 ovarian -0.0353% | NCI/ADR-RES ovarian -2.96%

COc1ccc(C(=O)/C=C/c2cc(-c3ccc4c(c3)OCO4)n[nH]2)cc1OC
inactive: SK-MEL-2 melanoma 84.4% | SN12C renal 60.3% | UO-31 renal 44.4% | TK-10 renal 62.8% | ACHN renal 76.3% | CAKI-1 renal 38.1% | A498 renal 41.9% | CCRF-CEM leukemia 21.6% | OVCAR-8 ovarian 47.4% | OVCAR-5 ovarian 75.9% | OVCAR-4 ovarian 59.9% | SK-OV-3 ovarian 93.3% | IGROV1 ovarian 44.1% | OVCAR-3 ovarian 36.6% | HS 578T breast 79.3% | NCI/ADR-RES ovarian 57.8%
active: MOLT-4 leukemia -9.67% | SR leukemia -5.36% | RPMI-8226 leukemia 4.4%

COc1cc(CSc2nc3ccc(Cl)cc3c(=O)n2-c2ccccc2)cc(OC)c1OC
inactive: SK-MEL-2 melanoma 77.5% | SN12C renal 76% | UO-31 renal 47.8% | TK-10 renal 97.7% | ACHN renal 78.9% | CAKI-1 renal 73.9% | A498 renal 81.7% | CCRF-CEM leukemia 95.1% | MOLT-4 leukemia 69.8% | SR leukemia 45.6% | RPMI-8226 leukemia 105% | OVCAR-8 ovarian 84.3% | OVCAR-5 ovarian 84.7% | OVCAR-4 ovarian 81.7% | SK-OV-3 ovarian 94.4% | IGROV1 ovarian 72.5% | OVCAR-3 ovarian 77.8% | HS 578T breast 90.3% | NCI/ADR-RES ovarian 75.5%

COc1ccc(C2C=C(c3ccc(Cl)cc3)N=C3SC=CN32)c(Br)c1 (stereo not given)
inactive: SK-MEL-2 melanoma 85.3% | SN12C renal 67.6% | UO-31 renal 84.3% | TK-10 renal 83.5% | ACHN renal 67.7% | CAKI-1 renal 54.1% | A498 renal 89.7% | CCRF-CEM leukemia 71.7% | MOLT-4 leukemia 53.1% | SR leukemia 59.2% | RPMI-8226 leukemia 52.3% | OVCAR-8 ovarian 67.3% | OVCAR-5 ovarian 98.2% | OVCAR-4 ovarian 80.9% | SK-OV-3 ovarian 117% | IGROV1 ovarian 98.1% | OVCAR-3 ovarian 60.5% | HS 578T breast 94.8% | NCI/ADR-RES ovarian 89.9%

O=NN(CCCl)C(=O)Nc1ccc(NC(=O)N(CCCl)N=O)cc1
active: SR leukemia 2.28%
inactive: SK-MEL-2 melanoma 129% | SN12C renal 90.7% | UO-31 renal 96.6% | TK-10 renal 114% | ACHN renal 96.4% | CAKI-1 renal 100% | A498 renal 67.1% | CCRF-CEM leukemia 102% | MOLT-4 leukemia 97.2% | RPMI-8226 leukemia 100% | OVCAR-8 ovarian 93% | OVCAR-5 ovarian 95.2% | OVCAR-4 ovarian 93.7% | SK-OV-3 ovarian 105% | IGROV1 ovarian 85.9% | OVCAR-3 ovarian 111% | HS 578T breast 104% | NCI/ADR-RES ovarian 98.7%

Cc1ncc([N+](=O)[O-])n1CCOc1ccc(C(=O)/C=C/c2ccc(C(F)(F)F)cc2)cc1
inactive: SK-MEL-2 melanoma 81% | SN12C renal 77.9% | UO-31 renal 40.6% | TK-10 renal 72.4% | ACHN renal 80.7% | CAKI-1 renal 81.3% | A498 renal 74.5% | CCRF-CEM leukemia 27.5% | MOLT-4 leukemia 28.3% | RPMI-8226 leukemia 12.9% | OVCAR-8 ovarian 51.8% | OVCAR-5 ovarian 90% | OVCAR-4 ovarian 100% | SK-OV-3 ovarian 79.4% | IGROV1 ovarian 80.4% | OVCAR-3 ovarian 51.3% | HS 578T breast 66.9% | NCI/ADR-RES ovarian 65.9%
active: SR leukemia -13.2%

COc1ccc(C(=O)/C=C/c2cc(-c3ccc(OC)c(OC)c3)n[nH]2)cc1OC
active: SN12C renal -31.7% | UO-31 renal -95% | TK-10 renal -20.7% | ACHN renal -70.9% | CAKI-1 renal -24.4% | A498 renal -40.7% | CCRF-CEM leukemia 3.32% | MOLT-4 leukemia 1.44% | SR leukemia 4.7% | RPMI-8226 leukemia -45.9% | OVCAR-8 ovarian -22.8% | OVCAR-5 ovarian -8.32% | OVCAR-4 ovarian -38.9% | IGROV1 ovarian -32.7% | OVCAR-3 ovarian -42% | NCI/ADR-RES ovarian 4.63%
inactive: SK-MEL-2 melanoma 42.7% | SK-OV-3 ovarian 41.2% | HS 578T breast 46.6%

Cc1nc(N)sc1Sc1nc2ccc(Cl)cc2c(=O)n1-c1ccc(Oc2ccccc2)cc1
inactive: SK-MEL-2 melanoma 96.9% | SN12C renal 73.9% | UO-31 renal 61.8% | TK-10 renal 89% | ACHN renal 78.5% | CAKI-1 renal 73.5% | A498 renal 39.9% | CCRF-CEM leukemia 41.5% | MOLT-4 leukemia 44.3% | RPMI-8226 leukemia 68.1% | OVCAR-8 ovarian 75.2% | OVCAR-5 ovarian 87.9% | OVCAR-4 ovarian 40.9% | SK-OV-3 ovarian 104% | IGROV1 ovarian 101% | OVCAR-3 ovarian 91.3% | HS 578T breast 81.9% | NCI/ADR-RES ovarian 69.9%
active: SR leukemia -44.8%

COc1cc2nc(Sc3sc(N)nc3C)n(-c3ccc(Oc4ccccc4)cc3)c(=O)c2cc1OC
inactive: SK-MEL-2 melanoma 107% | SN12C renal 79.7% | UO-31 renal 76.1% | TK-10 renal 98.1% | ACHN renal 81.5% | CAKI-1 renal 94.1% | A498 renal 82.1% | CCRF-CEM leukemia 64.5% | MOLT-4 leukemia 54% | RPMI-8226 leukemia 67.6% | OVCAR-8 ovarian 85% | OVCAR-5 ovarian 106% | OVCAR-4 ovarian 50.7% | SK-OV-3 ovarian 114% | IGROV1 ovarian 107% | OVCAR-3 ovarian 93.5% | HS 578T breast 88.5% | NCI/ADR-RES ovarian 75.2%
active: SR leukemia -43.4%
